Test results published in PubChem BioAssay (Tox21).
Results filed as inconclusive are left out. Where a call stands in place of a potency, no number is given. Active and inactive are the calls of the source. The call rests on the fitted dose curve.
Potency means the concentration at half of the fitted maximal effect.

Test: qHTS assay for small molecule agonists of the p53 signaling pathway - cell viability (AID 651633); further: nearly all actives have a fitted effect of over 30% in size
Conditions: p53RE-bla HCT-116 viability, ATP luminescence, 16 h; series mostly up to 83.3 µM
Summary of the method: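 Viability counter-read: CellTiter-Glo luminescence (30 min, room temperature) in the same p53RE-bla plates. These plates had been exposed to compounds for 16 h at 37 C.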
For `CCCCNS(=O)(=O)c1ccc(C)cc1`, the Potency was “inactive”. In the case of `CCCCCCCCCCCCCC[N+](C)(C)C`, the Potency is reported as 26.6 µM (active). In the case of `O=C(Oc1ccccc1)Oc1ccccc1`, the Potency is reported as “inactive”. For `OC1CCCc2ccccc21` (stereo not given), the Potency was “inactive”. With `OC[C@H]1O[C@H](O[C@H]2O[C@H](CO)[C@@H](O)[C@H](O)[C@H]2O)[C@H](O)[C@@H](O)[C@@H]1O` the Potency was “inactive”. With `CC(C)CCCCCOC(=O)CCS` the Potency was “inactive”. With `CCC(COC(=O)CCS)(COC(=O)CCS)COC(=O)CCS` the Potency was “inactive”. With `COC(=O)Nc1nc2ccc(C(=O)c3ccccc3)cc2[nH]1` the Potency was “inactive”. In the case of `CC(=O)OCC=C(C)C`, the Potency is reported as “inactive”. In the case of `CCCCCCOC(=O)C(C)CC` (stereo not given), the Potency is reported as “inactive”. In the case of `COC(=O)c1ccccc1C`, the Potency is reported as “inactive”. For `CN(C)Cc1cc(C(C)(C)C)c(O)c(C(C)(C)C)c1`, the Potency was “inactive”. For `CC/C=C\CCCCCO`, the Potency was “inactive”. With `Cc1ccc(N/N=c2\c(=O)cc/c(=N\Nc3ccc(S(=O)(=O)O)cc3)c2=O)c(C)c1` the Potency was “inactive”. In the case of `O=C(/C=C/c1ccccc1)OC/C=C/c1ccccc1`, the Potency is reported as “inactive”. For `CCC(=O)OC(=O)CC`, the Potency was “inactive”. In the case of `COc1cc(S(=O)(=O)O)c(C)cc1N=Nc1c(O)ccc2cc(S(=O)(=O)O)ccc12`, the Potency is reported as “inactive”. For `O=[N+]([O-])c1cccc(C(F)(F)F)c1`, the Potency was “inactive”. With `CCO[Si](OCC)(OCC)OCC` the Potency was “inactive”. For `Cc1ccc(-c2ccccc2)cc1`, the Potency was “inactive”. For `ClCCl`, the Potency was “inactive”. With `CN1CCCCC1CCN1c2ccccc2Sc2ccc(S(C)=O)cc21` (stereo not given) the Potency was “inactive”. For `C[Si](Cl)(c1ccccc1)c1ccccc1`, the Potency was “inactive”. For `NC(=S)NC(N)=S`, the Potency was “inactive”. For `O=C(O)[C@H](O)[C@@H](O)[C@H](O[C@@H]1O[C@H](CO)[C@H](O)[C@H](O)[C@H]1O)[C@H](O)CO`, the Potency was “inactive”.
